CD11b adhes enh: CD11b/CD18-fibrinogen binding enhancement | AID 1499 | activation, % at 10 µM | P05107+P11215 | K562 CD11b/CD18 adhesion to fibrinogen, ATPlite luminescence | 0.07% of 93,000 active;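 active means 10 µM primary screen giving 50% or more activity, confirmed by 40% or more on retest at that dose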
CD11b adhes inh: inhibitors of human CD11b/CD18 binding to fibrinogen. K562 CD11b/CD18 adhesion to fibrinogen, ATPlite luminescence; Mn2+ added to activate the integrin. P05107+P11215. 0.54% of 93,000 active. inhibition, % at 10 µM;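 active means primary inhibition of 50% or more at 10 µM, then 40% or more on retest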
Cav3 T inh: human Cav3.2 channel inhibition, primary screen. 4% of 100,000 active. Cav3.2-expressing cells, Fluo-4 calcium fluorescence FDSS; hits give low values. B-score at 10 µM;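 active means single-dose well whose peak fluorescence ratio is a statistical outlier from its plate by either plate-standardised score or position-corrected B-score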
Ecoli WT expand: blocks growth of wild type E. coli BW25113; OD600 absorbance; growth inhibition, % at 100 µM; 0.15% of 98,000 active; AID 710;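 active means growth inhibition above about 50% at one test dose, limit read from the data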;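 further: growth measured after 20 h incubation at 37 °C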
Numbers without * were called inactive; x = not tested or not shown. Only a selection was taken, and hits are over-represented in it overall.

SMILES | CD11b adhes enh | CD11b adhes inh | Cav3 T inh | Ecoli WT expand
CCCCSc1nc(C)cc(C)c1S(=O)(=O)c1ccccc1C | x | x | -3.24 | 2.0
COc1cccc(C(=O)N(Cc2nc(-c3cccc(C)c3)no2)C(C)C)c1OC | 5.6 | 10.0 | -5.76* | 0.0
COc1ccc(C(=O)NCc2ccccc2)cc1S(=O)(=O)N1CCCc2ccccc21 | -4.3 | -1.0 | -5.3* | -6.0
COc1ccc2oc(=O)c(/C(C)=N/NC(=O)c3ccncc3)cc2c1 | 7.4 | -26.4 | x | x
Cc1noc(C)c1COc1ccc(C(=O)OCC(=O)NC2CCCCC2C)cc1 (centres undefined) | -3.1 | 7.0 | -0.0376 | -2.0
CCOC(=O)C(=Cc1ccc(-c2ccsc2C(=O)OC)o1)C(=O)OCC | x | x | -1.9 | 1.0
O=C(OC1CCCCC1)c1ccc2c(c1)C1C=CCC1C(C(=O)O)N2 (centres undefined) | 150.0* | -59.2 | x | -25.0
Cc1cc(C)cc(-n2c(C)cc(/C=N/NC(=O)CN(c3c(C)cccc3C)S(C)(=O)=O)c2C)c1 | -4.9 | 2.4 | x | -13.0
COC(=O)[C@@H]1C[C@@]2(Br)c3ccccc3N(S(=O)(=O)c3ccccc3)[C@H]2N1C(=O)OC | x | x | 1.69 | x
Cc1ccc(C2=NN3C(C(=O)c4ccccc4)Oc4ccccc4C3C2)cc1 (centres undefined) | -0.7 | 14.3 | -7.3* | -14.0
CSc1n[nH]c(-c2sccc2OCc2ccc(C)cc2)n1 | -2.9 | 1.1 | -3.74* | 3.0
Cn1cccc1Cc1nnc(SCC(=O)Nc2ccc3c(c2)OCCO3)n1-c1ccc(F)cc1 | 2.7 | -0.7 | -7.71* | -13.0
CCOc1ccc2nc(SCC(=O)N3CCCc4ccccc43)sc2c1 | x | x | -4.66* | -17.0
O=C(c1ccc2c(c1)OCCO2)C1CCN(C(=O)c2ccc(F)cc2)CC1 | 0.8 | -12.1 | -1.11 | 3.0
C#CCNC(=O)C1=C[C@H](c2ccc(C(F)(F)F)cc2)[C@@H](CCCO)[C@H](OCC)O1 | x | x | -1.32 | x
CN(C)c1cccc(C(=O)Nc2ccc3nc4n(c(=O)c3c2)CCCCC4)c1 | 4.1 | -1.2 | -0.846 | -7.0
COc1cc(CCCN2C(N)=NC[C@H]2Cc2ccc(O)cc2)cc(OC)c1OC | x | x | 0.334 | x
Cc1occc1-c1nnc(SCC(=O)N2CCOCC2)n1Cc1ccco1 | -1.6 | 2.9 | -0.798 | 6.0
CCn1cc(C(=O)NCCCN2CCC(C)CC2)c(=O)c2cc(S(=O)(=O)N3CCCC3)ccc21 | 2.1 | -12.4 | 0.668 | 7.0
COC(=O)C1=C(CSc2nncn2C)NC(=O)NC1c1ccc(F)cc1 (centres undefined) | 1.0 | 4.0 | 0.146 | -1.0
CN(C)c1nc(NCc2ccccc2)nc(SCC(=O)Nc2ccc(Cl)c(Cl)c2)n1 | x | x | -4.11* | -13.0
O=C(NCc1ccc(Cl)cc1)C(=O)NCC1OCCN1S(=O)(=O)c1cccs1 (centres undefined) | x | x | -5.97* | x
O=C(NCCc1csc(-c2ccc(C(F)(F)F)cc2)n1)c1cccs1 | 5.2 | 28.7 | -6.12* | 0.0
COc1ccccc1Oc1c(C)oc2c(CN(C)C)c(O)ccc2c1=O | 3.2 | 4.9 | x | x
O=C(CSc1nc2ccc([N+](=O)[O-])cc2[nH]1)NC1CCCCCC1 | -8.9 | 102.5* | x | x
SMILES | CD11b adhes enh | CD11b adhes inh | Cav3 T inh | Ecoli WT expand
CCn1nnc(NC(=O)COc2ccc(C3CCCCC3)cc2)n1 | -9.4 | 74.4* | -0.839 | -1.0
OCC1(O)OC[C@@H](O)[C@H]1O (some centres undefined) | x | x | 0.292 | x
Cc1cc(C)cc(NC(=O)NCc2nnc(SCc3ccccc3)n2C)c1 | -3.4 | -4.2 | -4.31* | 8.0
Cc1nn(Cc2ccccc2Cl)c(C)c1NC(=O)NC12CC3CC(CC(C3)C1)C2 | x | x | -7.56* | -9.0
Cn1c(Cc2cccs2)nnc1SCC(=O)N1CCCc2ccccc21 | -3.4 | 0.6 | 0.783 | -1.0
N=c1n(CCN2CCCCC2)c2ccccc2n1CC(O)c1ccc(Cl)c(Cl)c1 (centres undefined) | -2.2 | 27.4 | -2.6 | 98.0*
CCc1sc(N(C(=O)Cc2ccccc2)c2ccc(F)cc2)nc1-c1ccccc1 | 0.6 | -2.6 | -5.33* | -13.0
COc1cc(C)c(NC(=S)Nc2ccc(Cl)c(Cl)c2)cc1OC | -10.1 | 104.4 | x | x
N#Cc1c(C(F)(F)F)cc(-c2cccc(Cl)c2)[nH]c1=O | -11.9 | 105.6* | -2.73* | 20.0
C=CCOc1ccc2ccccc2c1/C=N/O | 0.3 | 6.1 | -1.53* | 19.0
Nc1cc(-c2ccccc2)nn1Cc1ccc(Cl)cc1 | -3.4 | 21.2 | -5.75* | 4.0
CC1(C)c2[nH]c3ccccc3c2C[C@@H]2C(=O)N(Cc3ccco3)C(=O)N21 | x | x | -0.0242 | x
CCCCNC(=O)c1sc2ncnc(N3CCc4ccccc4C3)c2c1C | -5.5 | 11.8 | -5.11* | -7.0
Cc1cc(Cl)ccc1OC(C)C(=O)N1CCCN(C(=O)C(C)Oc2ccc(Cl)cc2C)CC1 (centres undefined) | -10.9 | 74.8 | -5.42* | -11.0
COc1cccc(-n2c(SCC(=O)NCCc3ccccc3)nnc2-c2ccoc2C)c1 | -4.8 | -4.5 | -8.05* | -10.0
O=C(Nc1cccc(F)c1)C1CCN(c2nnnn2-c2ccccc2)CC1 | -4.2 | 2.9 | -7.55* | 5.0
CSc1nnc(-c2sccc2OCc2ccccc2)n1C | -6.9 | 7.1 | 0.97 | -1.0
CC(C)(C)C(=O)Nc1ccc(-c2cn3ccsc3n2)cc1 | -8.7 | 61.1* | x | -3.0
CC1(c2ccccc2)CC(C)(C)N2C(=O)/C(=C3\SC(=S)NC3=O)c3cccc1c32 (centres undefined) | -4.7 | 99.8* | x | x
O=C1N/C(=N/NC(=O)c2cccc3ccccc23)S/C1=C\c1ccccc1OCc1ccccc1 | x | x | -5.16* | -25.0
O=C(Nc1nnc(-c2cccs2)o1)c1cccc(C(F)(F)F)c1 | 1.1 | 72.3* | x | 57.0*
O=c1c(-c2nnc(SCc3ccc(Cl)cc3)o2)cccn1Cc1ccccc1 | x | x | -2.03 | -17.0
Cc1ccc(C2CC2C(=O)NNC(=S)Nc2ccc(Cl)cc2)cc1 (centres undefined) | x | x | -10.1* | x
NC(=O)C1CCN(C(c2ccccc2)c2nnnn2C2CCCC2)CC1 (centres undefined) | x | x | 0.499 | x
CC(C)[C@H](NC(=O)OC(C)(C)C)c1nnc(SCC(=O)Nc2ccc(Br)cc2)o1 | x | x | -6.72* | 3.0
SMILES | CD11b adhes enh | CD11b adhes inh | Cav3 T inh | Ecoli WT expand
O=C(CSc1nc2ccc([N+](=O)[O-])cc2[nH]1)NC1CCCCC1 | -3.3 | -6.6 | -1.04 | 2.0
Cc1ccc(S(=O)(=O)N2CCOCC2)cc1C(=O)N1c2ccccc2Sc2ccccc21 | 3.6 | 21.7 | -4.18* | -3.0
Cc1ccc(CNC(=O)C2CC(c3cccc(F)c3)=NO2)cc1 (centres undefined) | x | x | -1.84 | x
CCOC(=O)C1C(=O)NC(c2ccccc2)=NC1c1ccc(Cl)cc1 (centres undefined) | -2.3 | -4.1 | x | -1.0
O=C(COc1ccccc1)Nc1nc(-c2ccc(S(=O)(=O)N3CCOCC3)cc2)cs1 | 26.5 | -0.3 | -1.69 | -8.0
O=C(C1CCCN(S(=O)(=O)c2ccccc2[N+](=O)[O-])C1)N1CCN(c2ccccc2)CC1 (centres undefined) | -2.0 | 17.6 | x | x
O=[N+]([O-])c1ccc(C2CCCC/C2=N/OCc2ccccc2F)c([N+](=O)[O-])c1 (centres undefined) | x | x | -6.46* | 2.0
Cc1ccc(C2CC(C(F)(F)F)n3ncc(C(=O)NCc4ccco4)c3N2)cc1 (centres undefined) | -2.3 | -4.6 | -5.76* | -2.0
CCc1cc2c(=O)n(Cc3ccco3)c(SCC(=O)N3CCCc4ccccc43)nc2s1 | 1.1 | 8.9 | -5.31* | -17.0
O=C(Nc1ccccc1-c1nnc(SCc2ccc(Cl)cc2)o1)c1ccccc1 | -2.4 | 10.6 | -4.24* | -25.0
COc1ccccc1CNC(=S)NC1CCCC1 | -1.6 | 16.8 | x | x
O=C1NC(=S)SC1=C1CCCCCC1 | -2.9 | 59.0* | -2.94 | -1.0

Assay outcomes (PubChem BioAssay)
